# According to the OligoGym collection:
# Target: RPS6KA5
# Test: pooled miR-30 sensor sort-seq; sequence = guide strand
# Conditions: shRNA
# Further: reference of the scale not given here.
row,Sequence,sensor-assay potency score (higher = more potent)
1,TACACGTCAAACTTCGGTCATG,-0.748
2,TCACTTTTTAATATTCTCCTAG,-0.3
3,TTTTTCTCCATCAACAGTGAAA,-1.03
4,TTTTTATGCACACACTTTCGAC,-1.13
5,TAATTCATCTCGAATGACTGGC,0.637
6,TTCTTCATGATTTCCACCGCGC,0.302
7,TTTCTGTGAACTCTTCTGCAAA,-1.11
8,TACAGCTGAAACAAGCTTCCTC,0.279
9,TTTGTTTGGATCTACTGTGAGA,-1.04
10,TTGCTGATTATTTTGACTGCAA,0.0107
11,TTCTCCTAGATATCTCAGCTTG,-0.946

# Target: RRP12
# Test: as above
# Conditions: shRNA
row,Sequence,sensor-assay potency score (higher = more potent)
1,TATGTAACTTCACAGCATCGAC,-0.864
2,TTGAGCTCTGCTGACAGGGTGC,-0.0342
3,TTCAACTTAGCTGAGACACCAG,-0.063
4,TAACTTCACAGCATCGACTGTC,0.541
5,TTGCTCTCTAGGTAGGGCCGGA,-0.614
6,TTGTTGTCATCAGAGCAGCGAA,-1.32
7,TGCAGCTTCATCTTCTTCCTGC,0.0542
8,TAGATCTTAGATTCCACTGTGC,0.564
9,TTTCTGGTGCTTGAGCTTCTGG,-0.862
10,TTGTAAATCATTCTCACTGGGA,0.0361
11,TCGACTGTCAGGTCACTCCTTC,-0.238
12,TCAACTTAGCTGAGACACCAGA,-0.378
